From ChEMBL document CHEMBL4513146, “CO-ADD screening of Karazin Kharkiv National University (Ukraine) compounds”
Measured potencies and affinities stand elsewhere.

What was measured:
Klebsiella pneumoniae = details: Concentration 32 ug.mL-1;; ASSAY_TEST Inhibition of Bacterial Growth; detection method Absorption (OD600); MEDIA CAMHB; plate type 384well; NBS; CORNING #3640; time 18 hr
Candida albicans = details: Concentration 32 ug.mL-1; ASSAY_TEST Inhibition of Fungal Growth; detection method Absorption (OD530)
Cryptococcus neoformans = details: Concentration 32 ug.mL-1; ASSAY_TEST Inhibition of Fungal Growth; detection method Resazurin; Absorption (OD600-OD570); plate type 384well; NBS; CORNING #3640

Row | Compound | Inhibition (Klebsiella pneumoniae) | Inhibition (Candida albicans) | Inhibition (Cryptococcus neoformans)
1 | Cc1ccc(Oc2nc3ccccc3n3c(=O)n(CC(=O)Nc4ccccc4C(F)(F)F)nc23)cc1 | 13.52% | 1.1% | -22.18%
2 | CCc1nnc2c(SCC(=O)Nc3ccc4c(c3)OCCO4)nc3ccccc3n12 | 7.64% | 5.98% | -5.14%
3 | COc1ccc(NC(=O)Cn2nc3ccc(SC4CCCCC4)nn3c2=O)c(OC)c1 | 4.32% | -0.43% | -25.29%
4 | CCc1ccc(NC(=O)Cn2nc3c(=O)n(-c4ccc(Br)cc4)ccn3c2=O)cc1 | -9.6% | 4.29% | -8.7%
5 | O=C(CCc1nnc2c(N3CCCCC3)nc3ccccc3n12)NCc1ccc(F)cc1 | 6.52% | 8.78% | -23.71%
6 | CCc1nnc2c(S(=O)(=O)N(Cc3ccccc3C)c3ccc(Cl)cc3)cccn12 | 3.29% | 6.38% | -5.94%
7 | Cc1ccc(CNC(=O)CSc2nnc3c4cc(-c5ccc(C)cc5)nn4ccn23)cc1 | 11.71% | -0.39% | -36.09%
8 | COc1ccc(-c2cc3c4nnc(SCC(=O)NCc5ccc(C)cc5)n4ccn3n2)cc1 | 7.85% | 1.56% | -10.46%
9 | Cc1ccc(NC(=O)CSc2nnc3ccc(C(=O)Nc4cccc(F)c4)cn23)cc1F | 6.03% | -0.33% | -4.6%
10 | Cc1nnc2c(=O)n(CC(=O)Nc3ccccc3F)c3ccccc3n12 | 0.65% | 3.67% | -6.39%
11 | COc1ccc(-c2cc3c4nn(CC(=O)Nc5ccc(C)cc5)c(=O)n4ccn3n2)cc1 | 7.98% | 8.11% | -26.93%
12 | N#CCSc1nnc2c(=O)n(-c3ccccc3)ccn12 | 18.13% | 2.9% | -7.27%
13 | Cc1ccc(NC(=O)Cn2nc3ccc(SC4CCCCC4)nn3c2=O)cc1 | -2.92% | 2.85% | -17.59%
14 | Cc1ccc(C)c(NC(=O)Cn2nc3ccc(-c4ccc(C)c(C)c4)nn3c2=O)c1 | -9.48% | 0.94% | -3.49%
15 | COc1ccc(OC)c(NC(=O)Cn2nc3c(SCc4ccc(Cl)cc4)nccn3c2=O)c1 | 1.59% | 23.62% | -18.91%
16 | Cc1ccc(NC(=O)Cn2c(=O)c3nnc(C(C)C)n3c3ccccc32)c(C)c1 | 5.02% | 1.04% | -15.61%
17 | Cc1ccc(NC(=O)Cn2nc3ccc(SC(C)(C)C)nn3c2=O)cc1C | 8.45% | 5.53% | -7.37%
18 | Cc1ccc(Sc2nccn3c(=O)n(CC(=O)N4CCN(c5ccc(F)cc5)CC4)nc23)c(C)c1 | -6.63% | 1.39% | -106.74%
19 | O=C(Cn1nc2ccc(SCc3ccc(Cl)cc3)nn2c1=O)Nc1ccc(F)c(F)c1 | 3.9% | 20.34% | -13.26%
20 | Cc1cccc(C)c1NC(=O)Cn1nc2c(Sc3cccc(F)c3)nccn2c1=O | 4.53% | -1.35% | -4.17%
21 | CCCN(C)c1nccn2c(=O)n(CC(=O)Nc3cccc(C(C)=O)c3)nc12 | 4.82% | 2.07% | -8.37%
22 | COc1ccc(C)cc1NC(=O)Cn1nc2c3cc(-c4ccc(C)c(C)c4)nn3ccn2c1=O | 11.68% | 0.52% | -9.82%
23 | Cc1cc(NC(=O)Cn2c(=O)c3nnc(C(C)C)n3c3ccccc32)ccc1Br | 7.01% | 3.1% | -11.52%
24 | COc1ccc(C(=O)CSc2nnc3c(=O)n(-c4ccc(F)c(F)c4)ccn23)cc1 | 16.31% | 2.03% | -11.53%
25 | Cc1cccc(CN(c2cccc(Cl)c2)S(=O)(=O)c2cccn3c(C)nnc23)c1 | -0.09% | 1.52% | -9.64%
26 | COc1ccc(CN(c2ccc(F)c(F)c2)S(=O)(=O)c2ccc3nncn3c2)cc1 | 12.63% | 0.74% | -4.76%
27 | CCOc1ccccc1NC(=O)Cn1nc2c(N3CCN(c4ccccc4C)CC3)nccn2c1=O | -9.36% | 21.63% | -5.29%
28 | COc1cc(NC(=O)Cn2nc3c4c5c(sc4ncn3c2=O)CCCC5)cc(OC)c1 | 4.67% | 7.26% | -16.68%
29 | COc1ccccc1N1CCN(C(=O)Cn2nc3c(Oc4ccc(C)cc4)nccn3c2=O)CC1 | 13.94% | 1.98% | -10.45%
30 | COc1ccccc1Cn1c(=O)c2sccc2n2c(=O)n(Cc3cccc(Br)c3)nc12 | 0.7% | -0.62% | -14.71%
